The values below come from PubChem BioAssay (NCI).

The nature of experiment [1]: NCI Yeast Anticancer Drug Screen. Data for the rad50 strain (AID 155).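 Also: 0% = growth of vehicle-only cultures of the same strain.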 The note with it: S. cerevisiae rad50 strain growth inhibition, hits give high values. A digest of the protocol: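 Growth of the mutant yeast was measured after compound exposure and referenced to vehicle-treated cultures.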
A short description of experiment [2]: NCI Yeast Anticancer Drug Screen. Data for the mec2-1 strain (AID 157). The settings on record: S. cerevisiae mec2-1 strain, hits give high values. A digest of the protocol:
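Vehicle-treated cultures served as reference for growth inhibition of compound-exposed mec2-1 yeast.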

Experiment [3] is described as follows: NCI Yeast Anticancer Drug Screen. Data for the sgs1 mgt1 strain (AID 161).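 Also: 0% = growth of cultures given vehicle only.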 The settings on record: S. cerevisiae sgs1 mgt1 strain, hits give high values. A digest of the protocol: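 Genetically altered yeast, compound exposure, growth inhibition relative to vehicle.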
Experiment [4] is described as follows: NCI Yeast Anticancer Drug Screen. Data for the cln2 rad14 strain (AID 165).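 Also: 0% = growth equal to vehicle treated cultures.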 The note with it: S. cerevisiae cln2 rad14 strain, hits give high values. The gist of the method:
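Each compound was tested on cln2 rad14 yeast. Inhibition of growth was calculated against vehicle-exposed controls.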

A short description of experiment [5]: NCI Yeast Anticancer Drug Screen. Data for the bub3 strain (AID 167). The settings on record: S. cerevisiae bub3 mutant strain, hits give high values. The gist of the method:
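Whole-cell yeast assay. The mutant strain was incubated with compounds, and growth inhibition was determined by comparison with vehicle-treated cells.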

Experiment [6] in a line: NCI Yeast Anticancer Drug Screen. Data for the mlh1 rad18 strain (AID 175). The settings on record: S. cerevisiae mlh1 rad18 strain growth inhibition, hits give high values. A digest of the protocol:
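Vehicle-treated cultures served as the reference for growth inhibition in a yeast strain carrying DNA damage repair alterations exposed to each compound.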

Setting [7] is: at 5.0 µM (retest, dose inferred, filed as 0.5).
The mark [8] stands for this setting: at 50.0 µM (retest, dose inferred, filed as 5.0).

Compounds without any hit were thinned out: in the full panel of roughly 79,000, 15% have a hit. Unmarked numbers belong to inactive results. Activity calls are given as the source filed them. Rule as the data show it: active = growth inhibition above about 70%; inactive = the rest.

Consider `Clc1ccc(/C(=C/c2ccccc2)Cn2ccnc2)cc1`, for which the growth inhibition was 88% (active) in experiment [1] (setting [7]); 93% (active) in experiment [1] (setting [8]); 75.6% (active) in experiment [1] (at 50.0 µM); 64% in experiment [2] (setting [7]); 86% (active) in experiment [2] (setting [8]); 78.8% (active) in experiment [2] (at 50.0 µM). For the same compound, the growth inhibition in experiment [3] (setting [7]) was 86% (active); in experiment [3] (setting [8]), 90% (active); in experiment [3] (at 50.0 µM), 75% (active); in experiment [4] (setting [7]), 85% (active); in experiment [4] (setting [8]), 83% (active); in experiment [4] (at 50.0 µM), 70.5% (active). In addition, the growth inhibition in experiment [5] (setting [7]) is 70% (active); in experiment [5] (setting [8]) it was 93% (active); in experiment [5] (at 50.0 µM), 81% (active); in experiment [6] (setting [7]) it was 83% (active); in experiment [6] (setting [8]) it was 90% (active); in experiment [6] (at 50.0 µM), 78.5% (active).
On to `CCCCCCCCCc1ccc(OCC(O)CO)cc1` (stereo not given), for which the growth inhibition in experiment [1] (setting [7]) was -3%; in experiment [1] (setting [8]), 98% (active); in experiment [1] (at 50.0 µM), 99.6% (active); in experiment [2] (setting [7]) it was -1%; in experiment [2] (setting [8]) it was 99% (active); in experiment [2] (at 50.0 µM) it was 99.7% (active). In addition, the growth inhibition in experiment [3] (setting [7]) was 2%; in experiment [3] (setting [8]), 99% (active); in experiment [3] (at 50.0 µM), 99.8% (active); in experiment [4] (setting [7]), -11%; in experiment [4] (setting [8]), 98% (active); in experiment [4] (at 50.0 µM) it was 99.5% (active). Further, the growth inhibition was -9% in experiment [5] (setting [7]); 98% (active) in experiment [5] (setting [8]); 99.8% (active) in experiment [5] (at 50.0 µM); -4% in experiment [6] (setting [7]); 98% (active) in experiment [6] (setting [8]); 99.5% (active) in experiment [6] (at 50.0 µM).
As to `Cc1ccccc1P(=O)(c1ccccc1C)c1ccccc1C`, the growth inhibition was 16% in experiment [1] (setting [7]); 31% in experiment [1] (setting [8]); 0.55% in experiment [1] (at 50.0 µM); 16% in experiment [2] (setting [7]); 28% in experiment [2] (setting [8]); 12.9% in experiment [2] (at 50.0 µM). In addition, the growth inhibition was 10% in experiment [3] (setting [7]); 42% in experiment [3] (setting [8]); 13.1% in experiment [3] (at 50.0 µM); 11% in experiment [4] (setting [7]); 51% in experiment [4] (setting [8]); 32.6% in experiment [4] (at 50.0 µM). For the same compound, the growth inhibition is 24% in experiment [5] (setting [7]); 24% in experiment [5] (setting [8]); 32.5% in experiment [5] (at 50.0 µM); 15% in experiment [6] (setting [7]); 45% in experiment [6] (setting [8]); 4.35% in experiment [6] (at 50.0 µM).
With `[N-]=[N+]=Nc1c(-c2ccccc2)c(=O)n(-c2ccccc2)c2ccccc12`, the growth inhibition is -19% in experiment [1] (setting [7]); 93% (active) in experiment [1] (setting [8]); 88% (active) in experiment [1] (at 50.0 µM); -20% in experiment [2] (setting [7]); 94% (active) in experiment [2] (setting [8]); 92.8% (active) in experiment [2] (at 50.0 µM). Further, the growth inhibition was -10% in experiment [3] (setting [7]); 95% (active) in experiment [3] (setting [8]); 90% (active) in experiment [3] (at 50.0 µM); 12% in experiment [4] (setting [7]); 95% (active) in experiment [4] (setting [8]); 90% (active) in experiment [4] (at 50.0 µM). Moreover, the growth inhibition in experiment [5] (setting [7]) was -2%; in experiment [5] (setting [8]), 94% (active); in experiment [5] (at 50.0 µM), 90% (active); in experiment [6] (setting [7]), -13%; in experiment [6] (setting [8]), 96% (active); in experiment [6] (at 50.0 µM) it was 86.4% (active).
As for `Cc1c2ccncc2cc2c1sc1ccncc12`, the growth inhibition in experiment [1] (setting [7]) was 97% (active); in experiment [1] (setting [8]), 97% (active); in experiment [1] (at 50.0 µM), 91.2% (active); in experiment [2] (setting [7]) it was 95% (active); in experiment [2] (setting [8]), 97% (active); in experiment [2] (at 50.0 µM) it was 93% (active). The growth inhibition in experiment [3] (setting [7]) is 94% (active); in experiment [3] (setting [8]) it was 99% (active); in experiment [3] (at 50.0 µM), 91.2% (active); in experiment [4] (setting [7]) it was 87% (active); in experiment [4] (setting [8]), 98% (active); in experiment [4] (at 50.0 µM), 90.5% (active). For the same compound, the growth inhibition was 96% (active) in experiment [5] (setting [7]); 98% (active) in experiment [5] (setting [8]); 89.5% (active) in experiment [5] (at 50.0 µM); 96% (active) in experiment [6] (setting [7]); 97% (active) in experiment [6] (setting [8]); 89.3% (active) in experiment [6] (at 50.0 µM).
For `Oc1cc2c(cc1C(c1ccc(Cl)cc1)N1CCOCC1)OCO2` (stereo not given), the growth inhibition was 1% in experiment [1] (setting [7]); 98% (active) in experiment [1] (setting [8]); 99% (active) in experiment [1] (at 50.0 µM); -1% in experiment [2] (setting [7]); 99% (active) in experiment [2] (setting [8]); 99.2% (active) in experiment [2] (at 50.0 µM). Also, the growth inhibition was 7% in experiment [3] (setting [7]); 99% (active) in experiment [3] (setting [8]); 99% (active) in experiment [3] (at 50.0 µM); -8% in experiment [4] (setting [7]); 83% (active) in experiment [4] (setting [8]); 96.5% (active) in experiment [4] (at 50.0 µM). The growth inhibition in experiment [5] (setting [7]) was -7%; in experiment [5] (setting [8]), 98% (active); in experiment [5] (at 50.0 µM) it was 98.9% (active); in experiment [6] (setting [7]) it was 0%; in experiment [6] (setting [8]), 99% (active); in experiment [6] (at 50.0 µM), 98.8% (active).
Take `CC12C=CC(=O)C=C1CCC1C3CCC(O)(C(=O)CO)C3(C)CC(O)C12F` (stereo not given): the growth inhibition in experiment [1] (setting [7]) was 2%; in experiment [1] (setting [8]), 63%; in experiment [1] (at 50.0 µM), 11.4%; in experiment [2] (setting [7]), 4%; in experiment [2] (setting [8]), 65%; in experiment [2] (at 50.0 µM), 25.6%. Besides, the growth inhibition was 3% in experiment [3] (setting [7]); 54% in experiment [3] (setting [8]); 7.65% in experiment [3] (at 50.0 µM); 6% in experiment [4] (setting [7]); 35% in experiment [4] (setting [8]); 72.8% (active) in experiment [4] (at 50.0 µM). Moreover, the growth inhibition in experiment [5] (setting [7]) is 6%; in experiment [5] (setting [8]) it was 82% (active); in experiment [5] (at 50.0 µM), 0.6%; in experiment [6] (setting [7]) it was 4%; in experiment [6] (setting [8]), 79% (active); in experiment [6] (at 50.0 µM), 2.15%.
Turning to `CCOC(=O)C1=C(Nc2ccc(Cl)c(Cl)c2)OC/C1=N\NS(=O)(=O)c1ccc(C)cc1`, the growth inhibition in experiment [1] (setting [7]) is 24%; in experiment [1] (setting [8]), 24%; in experiment [1] (at 50.0 µM) it was 17.6%; in experiment [2] (setting [7]), 15%; in experiment [2] (setting [8]), 15%; in experiment [2] (at 50.0 µM), 51.9%. The growth inhibition in experiment [3] (setting [7]) is 22%; in experiment [3] (setting [8]) it was 22%; in experiment [3] (at 50.0 µM) it was 80.3% (active); in experiment [4] (setting [7]) it was 5%; in experiment [4] (setting [8]) it was 5%; in experiment [4] (at 50.0 µM), 51.6%. For the same compound, the growth inhibition in experiment [5] (setting [7]) is 15%; in experiment [5] (setting [8]) it was 15%; in experiment [5] (at 50.0 µM), 63%; in experiment [6] (setting [7]), 27%; in experiment [6] (setting [8]), 27%; in experiment [6] (at 50.0 µM) it was 64.2%.
As for `O=C(NCCCN1CCN(CCCNC(=O)c2cc(-c3ccccc3)nc3ccccc23)CC1)c1cc(-c2ccccc2)nc2ccccc12`, the growth inhibition in experiment [1] (setting [7]) is 49%; in experiment [1] (setting [8]), 95% (active); in experiment [1] (at 50.0 µM), 84.6% (active); in experiment [2] (setting [7]), 30%; in experiment [2] (setting [8]) it was 95% (active); in experiment [2] (at 50.0 µM), 88.7% (active). The growth inhibition is 26% in experiment [3] (setting [7]); 75% (active) in experiment [3] (setting [8]); 8.55% in experiment [3] (at 50.0 µM); 29% in experiment [4] (setting [7]); 41% in experiment [4] (setting [8]); 86.3% (active) in experiment [4] (at 50.0 µM). Also, the growth inhibition in experiment [5] (setting [7]) was 30%; in experiment [5] (setting [8]), 64%; in experiment [5] (at 50.0 µM) it was 86.1% (active); in experiment [6] (setting [7]), 38%; in experiment [6] (setting [8]) it was 96% (active); in experiment [6] (at 50.0 µM) it was 81.9% (active).
`CCOC(=O)C(NNc1ccccc1)C(c1ccccc1)[P+](c1ccccc1)(c1ccccc1)c1ccccc1` (stereo not given): the growth inhibition in experiment [1] (setting [7]) was 78% (active); in experiment [1] (setting [8]), 99% (active); in experiment [1] (at 50.0 µM), 99.5% (active); in experiment [2] (setting [7]), 94% (active); in experiment [2] (setting [8]) it was 99% (active); in experiment [2] (at 50.0 µM), 99.7% (active). Besides, the growth inhibition in experiment [3] (setting [7]) was 85% (active); in experiment [3] (setting [8]), 99% (active); in experiment [3] (at 50.0 µM) it was 99.7% (active); in experiment [4] (setting [7]), 59%; in experiment [4] (setting [8]), 99% (active); in experiment [4] (at 50.0 µM), 99.5% (active). Besides, the growth inhibition in experiment [5] (setting [7]) is 91% (active); in experiment [5] (setting [8]), 99% (active); in experiment [5] (at 50.0 µM) it was 99.4% (active); in experiment [6] (setting [7]) it was 95% (active); in experiment [6] (setting [8]), 99% (active); in experiment [6] (at 50.0 µM), 99.7% (active).
